High-throughput results: PubChem BioAssay, several laboratories
A selection: hits, their analogues and other compounds. The true share with any hit is near 1.9%.
GALR2 agonist = GALR2 receptor agonists, primary screen, cell-based | Galanin receptor type 2 (Homo sapiens), O43603 | GALR2-expressing cells, agonist activation read-out | activation, % (test concentration not listed) | hit rate 0.48% among 140,000; in the data active = activation above about 5%, passing the limit was not always enough;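 also: 0% = vehicle buffer wells and 100% = reference agonist at full effect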
Target sequence (O43603 whole entry, looked up): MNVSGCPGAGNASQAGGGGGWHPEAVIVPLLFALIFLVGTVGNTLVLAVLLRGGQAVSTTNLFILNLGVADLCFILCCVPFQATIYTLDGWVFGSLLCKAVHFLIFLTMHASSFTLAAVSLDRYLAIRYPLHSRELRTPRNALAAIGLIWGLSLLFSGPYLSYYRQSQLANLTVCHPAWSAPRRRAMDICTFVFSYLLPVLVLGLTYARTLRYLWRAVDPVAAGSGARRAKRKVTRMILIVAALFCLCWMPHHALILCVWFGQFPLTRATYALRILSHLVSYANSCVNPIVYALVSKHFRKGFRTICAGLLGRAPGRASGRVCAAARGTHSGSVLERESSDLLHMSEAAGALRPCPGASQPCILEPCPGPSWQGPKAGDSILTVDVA
SDO1 yeast rescue = growth rescue of sdo1-depleted yeast, primary screen, S. cerevisiae, bone marrow failure model; S. cerevisiae sdo1-depleted JHY4D growth rescue, OD600 30 h; active compounds read high; pdr5 snq2 efflux-pump mutant strain; z-score at 10 µM; hit rate 0.21% among 140,000; AID 817, 2007;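 active = z-score above 3 at both the 24 hr and the 30 hr optical density reads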;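 also: z-score against mean and SD of all compound wells on the same plate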
FAK blocker = FAK kinase inhibitors, primary screen, biochemical. Focal adhesion kinase 1 (Homo sapiens), Q05397. hit rate 0.84% among 97,000. AID 727, 2007. biochemical FAK kinase activity assay. inhibition, %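 (tested at 7 µM)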; in the data active = inhibition above about 19%;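 also: 0% = DMSO and 100% = reference compound high control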
S1P2 agonist = S1P2 receptor agonists, primary screen, cell-based | activation, % at 4.5 µM | hit rate 0.46% among 97,000 | S1P2-expressing cell line, agonist reporter read-out; in the data active = activation above about 16%;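 also: 0% = vehicle low control and 100% = maximal reference agonist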
GALR2 antag = GALR2 antagonists in receptor-expressing cells, primary screen; antagonist mode; Galanin receptor type 2 (Homo sapiens), O43603; inhibition, % at 4 µM; hit rate 0.39% among 140,000; in the data active = inhibition above about 27%;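 also: cells stimulated with galanin 1-16 at roughly its EC80; 0% = agonist challenge control and 100% = basal control without agonist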
S1P2 antag = human S1P2 receptor antagonists, primary screen, cell-based | Sphingosine 1-phosphate receptor 2 (Homo sapiens), O95136 | cell-based S1P2 antagonist assay, inhibition at 5 uM | inhibition, % at 5 µM | hit rate 0.21% among 97,000 | AID 736, 2007; in the data active = inhibition above about 45%;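 also: CRE beta-lactamase reporter cells expressing human S1P2 stimulated with S1P; 0% = agonist at EC80 alone and 100% = agonist plus reference antagonist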
* = called active by the depositor; x = no result shown; [ ] = dose if it differs, or a comment.

SMILES | GALR2 agonist | SDO1 yeast rescue | FAK blocker | S1P2 agonist | GALR2 antag | S1P2 antag
COC(=O)c1ccccc1NC(=O)c1cccc(NC(=O)c2ccc(Br)o2)c1C | -4 | -1.6 | -2 | -7 | -2 | -12
Cc1c(C(=O)N/N=C/c2ccc(N(C)C)cc2)[nH]c2ccc(Cl)cc12 | 6.4* | 0.39 | x | x | 4 | x
CC1CCCCN1C(=S)Nc1ccc2nc3n(c(=O)c2c1)CCCCC3 (stereo not given) | 1 | 0.58 | x | x | 2 | x
Cc1cccnc1NC(=O)C12CCC(C)(C(=O)O1)C2(C)C (stereo not given) | -2 | 2.1 | 0 | -5 | 9 | 16
CC1C2=C(CCCC2=O)N(c2cccc3ccccc23)C2=C1C(=O)CCC2 | 2 | x | -4 | 4 | 1 | -18
O=C(C1CC1)N1CCc2cc(Br)cc(S(=O)(=O)NCc3ccc4c(c3)OCO4)c21 | 1 | 0.61 | x | x | 9 | x
CCSc1ccc(-c2nn(-c3ccccc3)cc2/C=C(/C#N)C(=O)NC)cc1 | 26* | -0.18 | x | x | 9 | x
Clc1cccc(Oc2ncc(CN3CCOCC3)s2)c1 | -2 | -0.32 | 4 | 1 | 4 | 1
COc1ccc(-n2nc(C(=O)c3cccs3)cc(-c3nc4ccccc4[nH]3)c2=N)cc1 | -1 | 0.35 | 5 | 22* | 7 | -45
COC(=O)[C@@]1(Cc2ccc(F)cc2)[C@H]2c3cc(C(=O)N(C)C)n(Cc4ccc(OC(F)(F)F)cc4)c3C[C@H]2CN1C(=O)c1ccccc1 | -1 | 0.07 | x | x | -7 | x
CCCCNC(=O)NNC(=O)COc1cccc(C)c1C | -1 | -0.05 | x | x | 8 | x
O=c1[nH]c2ccccc2cc1-c1noc(-c2cccnc2)n1 | -2 | 0.8 | 7 | -2 | -4 | -7
CC(C)CCNC(=O)CCSCCC(=O)NCCC(C)C | 0 | 0.32 | x | x | 3 | x
O=C(Nc1ccccc1)N(Cc1ccc2c(c1)OCO2)Cc1nc2ccccc2c(=O)[nH]1 | -1 | 0.11 | 1 | 21* | -1 | -9
Cc1cc(/C=N/n2cnnc2)c(C)n1-c1ccc(OCc2ccc(F)cc2)cc1 | 0 | -2.4 | 0 | -5 | 7 | 69*
O=C1Nc2ccc(Cl)cc2/C1=C/C1CC=CCC1 (stereo not given) | 5.0* | -1.1 | x | x | 2 | x
Cc1ccc(C(=O)OCC(=O)Nc2ccccc2Sc2ccccc2)cc1C | -1 | -1.2 | x | x | 2 | x
CC(C)CC(=O)Nc1cc([N+](=O)[O-])ccc1Cl | -3 | 0.59 | 8 | 17* | -8 | 7
CN(c1ccccc1)c1ccc(/C=C/[N+](=O)[O-])cc1 | 5.5* | -2.4 | x | x | 24 | x
O=C(Nc1ccccc1)Nc1cc(Cl)cc(Cl)c1 | -2 | -1.9 | 5 | -4 | 21 | -17
CCOC(=O)N1CCC(NC(=O)C2CCCN(Cc3nc(-c4cccc(Cl)c4)oc3C)C2)CC1 (stereo not given) | -1 | -0.8 | -2 | -2 | 25 | 61*
N#Cc1cc(Br)ccc1N=C1CCCN1c1ccccc1 | 0 | -0.53 | x | x | 1 | x
COc1ccc(C2=CC(c3ccc(Cl)cc3)n3cnnc3N2)cc1OC (stereo not given) | -2 | -0.37 | x | x | 38* | x
c1ccc(-c2nc(N3CCNCC3)nc3ccccc23)cc1 | 8 | -0.77 | 1 | 20* | 13 | -18
CCOC(=O)c1cnc2c(OC)cccc2c1Nc1ccc2c(c1)OCCO2 | 0 | -1.1 | x | x | 15 | x
SMILES | GALR2 agonist | SDO1 yeast rescue | FAK blocker | S1P2 agonist | GALR2 antag | S1P2 antag
C/C(=N\n1nnnc1Nc1ccccc1)c1ccc(N)cc1 | -2 | -0.02 | -2 | -13 | 2 | 25
CN1CCN(Cc2nc3ccccc3c(=O)n2Cc2nc(-c3ccccc3F)cs2)CC1 | 0 | -0.42 | x | x | 15 | x
Cc1ccc(C(=O)Nc2cc(=O)n(C)c(=O)n2C)cc1C | -2 | -0.81 | 3 | -2 | -4 | -2
Cc1nn(C)c(C)c1CN(C)S(=O)(=O)c1ccc2ccccc2c1 | -2 | -0.7 | 0 | -2 | 17 | 50*
c1ccc(-c2nnc(-c3ccccc3)o2)cc1 | -3 | -0.26 | -3 | 0 | -1 | -101
O=S1(=O)N=C2CCCN2C(c2ccc(F)cc2)N1 (stereo not given) | 0 | 0.46 | -7 | -1 | -7 | -16
COc1ccc(C(C)=O)cc1CSc1nc2ccccc2c(=O)n1-c1ccccc1 | 5.0* | -0.74 | x | x | -13 | x
COc1ccc(OC)c(C2=Nn3c(nnc3C3CCCCC3)SC2)c1 | -1 | -0.9 | 1 | 2 | -11 | -35
COc1ccc2[nH]c(=O)c3c(c2c1)OC(C)(C)C=C3 | -2 | 0.28 | 10 | -11 | 2 | 57*
CC(=O)Nc1sc(/C(C#N)=C/c2ccc(Cl)c(Cl)c2)nc1-c1ccc(C)cc1 | 0 | -0.94 | x | x | -6 | x
CCOC(=O)c1cc2c(=O)n3ccccc3nc2n(CCOC)c1=NC(=O)c1ccncc1 | 7.5* | 0.13 | -3 | 19* | -11 | -15
NC(=O)c1ccsc1NC(=O)c1cccs1 | -2 | x | 28* | -4 | 10 | -15
O=C(CSc1c2c(nc3cc(Cl)ccc13)CCCC2)NCc1ccco1 | -3 | -0.96 | 12 | -11 | 14 | 6
O=C(Nc1ccc(OC(F)F)cc1)Nc1cccc(C(F)(F)F)c1 | 0 | -3 | 1 | -1 | 14 | 5
CCOCCCn1c(=NC(C)=O)c(C(=O)OCC)cc2c(=O)n3ccccc3nc21 | 7.8* | -0.46 | 1 | 19* | 0 | -40
CCOc1ccc(Cl)cc1S(=O)(=O)n1nnc2ccccc21 | -1 | -2.2 | 1 | -6 | 18 | -15
O=c1c(-c2nc3ccccc3s2)cccn1Cc1ccc(Cl)cc1 | 68* | -1.4 | 0 | 96* | -4 | -87
CN(C)c1ccc(/C=c2/sc3n(c2=O)NC2(c4ccccc4)N(C)C(=O)N(C)C2(c2ccccc2)N=3)cc1 (stereo not given) | -1 | -0.57 | x | x | 8 | x
CS(=O)(=O)NCc1nnc(SCC(=O)NC2CCCCC2)n1-c1ccc(F)cc1 | -1 | -0.1 | -1 | 103* | -6 | 11
CC(C)(C)NC(=O)NC(=O)COC(=O)c1ccco1 | -2 | 0.05 | x | x | 9 | x
CCOC(=O)c1c2c(n(C)c1C)C(=O)C(=O)c1ccc(Br)cc1-2 | -1 | x | 40* | -5 | 3 | -4
COCCNC(=O)c1c(N)n(-c2ccccc2)c2nc3ccccc3nc12 | 4.9* | -0.43 | 4 | 6 | 2 | -17
